From PubChem BioAssay AID2685 (National Center for Advancing Translational Sciences (NCATS), 2010) come the findings set out here.

Screen size: about 320,000 compounds; about 2,100 (0.66%) were called active. Not shown: some 53% with an inconclusive outcome. The call rests on the fitted dose curve; in most records, active means well fitted inhibition curve with a large enough effect in the signal ratio, with a control signal flat (not every such curve was filed as active); inconclusive means small, poorly fitted or top-dose-only effect, or effect the other way, or a change in a side signal; inactive means flat fitted curve, though single readings scatter; the % refers to the signal ratio. The sample as a whole holds a higher share of actives than the screen did.
Potency means the concentration at half of the fitted maximal effect.

A short description of this assay: qHTS Assay for Lipid Storage Modulators in Drosophila S3 Cells.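 On cell number change: cells counted by Cell Tracker Red CMTPX staining in the red channel.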 On lipid storage change, negative = inhibition: on the % scale 0 is the no-effect control and ±100 the full control effect. As to conditions: BODIPY lipid droplet fluorescence, 18-24 h, cells fed with added oleic acid; cell number change: measured here: cell count max response; series mostly up to 46.1 µM; lipid storage change, negative = inhibition: at the top concentration. Summed up:
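Drosophila S3 cells loaded with oleic acid (400 uM, as added) and compounds at several concentrations; lipid droplets imaged by 488-nm laser-scanning cytometry, 500–530 nm intensity and object ratio to cell channel. Percent activity normalized to 20 uM Triacsin C.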
With `CN(C)c1ccc(NC(=O)C[n+]2ccccc2)cc1`, the “lipid storage change, negative = inhibition” value was 22.6% (inactive) and the cell number change stood at 22.5%. Turning to `O=C(C[n+]1ccccc1)N/N=C/c1cccc(Cl)c1Cl`, the call was inactive and the cell number change was found to be 4.15%. In the case of `O=C(Cc1cccs1)NCCn1ccc2ccccc21`, the “lipid storage change, negative = inhibition” value was 17.3% (inactive). Take `O=C(O)CC(C(=O)Nc1ccc(Cl)c(Cl)c1)C1CCCO1` (centres undefined): the Potency is 20.6 µM (active) and the cell number change came out at 12.1%. On to `O=C(NCc1ccc(F)cc1)C1CCCN1C(=O)Nc1ccc(F)cc1` (centres undefined), for which the outcome was inactive and the cell number change was 12.2%. Take `O=C(Cc1ccccc1)NC(NC(=S)Nc1cc(Cl)ccc1Cl)C(Cl)(Cl)Cl` (centres undefined): the “lipid storage change, negative = inhibition” value was 23.7% (inactive) and the cell number change is -5.82%. `COC(CNC(=O)c1ccc(N2CCc3ccccc32)c([N+](=O)[O-])c1)OC`: the Potency is 20.6 µM (active) and the cell number change was -26.9%.

Regarding `COC(=O)[C@@H](Cc1ccc(O)cc1)NC(=O)[C@H]1CCC(=O)N1C(=O)OCc1ccccc1`, the “lipid storage change, negative = inhibition” value was -26.1% (inactive) and the cell number change was -3.5%.

On to `COc1ccc(OC)c(CN2CCN(CCCc3ccccc3)C(CCO)C2)c1` (centres undefined), for which the molecule was called inactive and the cell number change is 25.4%. In the case of `CN(CC(=O)Nc1ccc(F)cc1)C(=O)c1ccncc1`, the Potency is 1.64 µM (active). Regarding `COc1ccc(C(=O)NCCNc2nc3ccc(C)cc3cc2C#N)cc1OC`, the molecule was classed as inactive. With `Cc1noc(C)c1COC(=O)c1csc2c1CCCC2`, the “lipid storage change, negative = inhibition” value is -16.4% (inactive).

With `O=C(Nc1cccc(-c2csc(Nc3cccc(C(F)(F)F)c3)n2)c1)c1cc([N+](=O)[O-])cc(C(F)(F)F)c1`, the “lipid storage change, negative = inhibition” value was -7.39% (inactive) and the cell number change was -14.2%. For the molecule `CCCCCCC(=O)Oc1ccc(N2C(=O)CCC2=O)cc1`, the call was inactive and the cell number change turned out to be -4.94%. Consider `COc1ccc(C(=O)Nc2ccccc2N2CCOCC2)cc1Br`, for which the “lipid storage change, negative = inhibition” value is 5.74% (inactive) and the cell number change is -0.289%. In the same order, the values of `Cc1ccc(NC(=O)CCN2C(=O)C3C4CCC(C4)C3C2=O)cc1[N+](=O)[O-]` (centres undefined) are 2.12% (inactive) and -0.215%. For `Nc1ncc(Br)cc1S(=O)(=O)Nc1ccccc1F`, the call was inactive. For `CS(=O)(=O)N1CCN(c2ccccc2NC(=O)c2ccc([N+](=O)[O-])o2)CC1`, the “lipid storage change, negative = inhibition” value is -12.3% (inactive) and the cell number change was -11.1%. Regarding `CC(=O)N1CCN(C(=S)c2ccc(Cl)cc2)CC1`, the “lipid storage change, negative = inhibition” value was 1.15% (inactive) and the cell number change is -11.3%.

On to `Cc1cc(Nc2c(C)n(C)n(-c3ccccc3)c2=O)c2ccccc2n1`, for which the “lipid storage change, negative = inhibition” value is -9.37% (inactive) and the cell number change was -23.8%. The like results for `Cc1cccc(-n2cc(CN3CCCN(C=O)CC3)c(-c3cccc(F)c3)n2)c1` were, in that order, -3.6% (inactive) and -4.39%.

For the molecule `Cn1c(=O)c2c(O)c(Cc3ccccc3)c(=O)[nH]c2n(C)c1=O`, the “lipid storage change, negative = inhibition” value was 29.3% (inactive).

On to `CSc1ncc2c(n1)-c1cc(C)ccc1SC2`, for which the “lipid storage change, negative = inhibition” value is -11.1% (inactive) and the cell number change was -11.4%. On to `O=C(Nc1ccccc1N1CCOCC1)c1ccc([N+](=O)[O-])o1`, for which the “lipid storage change, negative = inhibition” value was 2.83% (inactive) and the cell number change is -0.54%. As for `C1=C(CCNc2ncnc3nc[nH]c23)CCCC1`, the Potency was 16.4 µM (active) and the cell number change is -23.9%.

With `Cc1cc(C)c2nc(NC3=NCN(CCN4CCOCC4)CN3)nc(C)c2c1`, the Potency is 25.9 µM (active) and the cell number change is 3.72%. On to `O=C(CNc1cccc(S(=O)(=O)N2CCCCCC2)c1)Nc1cccc([N+](=O)[O-])c1`, for which the Potency was 20.6 µM (active) and the cell number change was 20.3%. With `O=C(c1ccc(N2C(=O)C3CC=C(Cl)CC3C2=O)cc1)N1CCOCC1` (centres undefined), the “lipid storage change, negative = inhibition” value was -4.16% (inactive) and the cell number change was found to be 30%. For the molecule `CC(=O)N1N=C(c2ccncc2)OC12CCCC2`, the Potency was 16.4 µM (active) and the cell number change is -12.2%. For the molecule `CCc1cc[n+](C2=C([O-])c3ccccc3C(=O)/C2=N\S(=O)(=O)c2cccs2)cc1`, the Potency is 1.84 µM (active) and the cell number change worked out at 2.59%. As to `Cc1cc(C)c(NC2=NS(=O)(=O)c3ccccc32)c(C)c1`, the Potency is 16.4 µM (active).

On to `CN(C(=O)C1CCOC1)c1nnc(-c2ccncc2)s1` (centres undefined), for which the molecule was called inactive.

Consider `O=[N+]([O-])c1cccc(S(=O)(=O)N2CCCCC2)c1`, for which the molecule was classed as inactive and the cell number change was found to be 2.7%. Consider `CN(c1ccccc1)c1ccc(/C=C(\C#N)c2nnc3n2CCCCC3)cc1[N+](=O)[O-]`, for which the “lipid storage change, negative = inhibition” value is -19.9% (inactive) and the cell number change turned out to be 0.8%. Turning to `N#C/C(=C/c1ccccc1[N+](=O)[O-])c1nnc2n1CCCCC2`, the “lipid storage change, negative = inhibition” value was -12.1% (inactive) and the cell number change turned out to be 5.26%. Take `N#C/C(=C/c1cccc([N+](=O)[O-])c1)c1nnc2n1CCCCC2`: the Potency is 2.59 µM (active) and the cell number change was -13.7%. On to `COC(=O)c1c(NC(=O)c2ccco2)sc2c1CCN(C(C)=O)C2`, for which the Potency was 7.31 µM (active) and the cell number change was -25.8%. On to `CCc1ccc(OCCNC(=O)c2ccc(S(=O)(=O)N(C)C)cc2)cc1`, for which the result was inactive and the cell number change turned out to be -5.09%. Turning to `O=C(Nc1cc(Cl)ccc1-n1cncn1)c1ccc([N+](=O)[O-])o1`, the “lipid storage change, negative = inhibition” value is 13% (inactive) and the cell number change stood at 8.28%. For the molecule `O=C(c1ccc([N+](=O)[O-])o1)N1CCOCC1`, the “lipid storage change, negative = inhibition” value was -11.5% (inactive) and the cell number change is -1.55%. In the same order, the values of `CCC(=O)N1CCN(c2ccc(Cl)cc2NC(=O)Cc2ccccc2)CC1` are 13.8% (inactive) and 12.9%. On to `CC(C)OCCCNc1nc(-c2ccccc2)nc2ccccc12`, for which the result was inactive and the cell number change worked out at -18%. As for `N#C/C(=C\c1c[nH]c2ccccc12)c1nnc2n1CCCCC2`, the “lipid storage change, negative = inhibition” value was 0.21% (inactive) and the cell number change amounted to 6.3%. Turning to `Cc1ccc(C(=O)N2CCN(Cc3ccccc3)CC2)o1`, the “lipid storage change, negative = inhibition” value is 4.58% (inactive) and the cell number change was 15.9%. As to `CCCCN1C(=O)NC(NC(=O)C2CC2)(C(F)(F)F)C1=O` (centres undefined), the “lipid storage change, negative = inhibition” value is 0.363% (inactive) and the cell number change was determined as 15%. In the same order, the values of `Cc1ccc(NC(=S)NC(C)CCc2ccccc2)cc1C` (centres undefined) are 23.3% (inactive) and 23.4%.
